# Screening data (PubChem BioAssay)
# KB-3-1 tox: qHTS assay for MDR1-selective chemotherapeutics: Primary screen using the parental adenocarcinoma cell KB-3-1 | KB-3-1 viability, CellTiter-Glo ATP luminescence, 72 h | Potency, µM (top dose mostly 46.1 µM), usual class: cytotoxic | 400,000 tested, 1.4% active | AID 1347075, 2019; note: % is set by controls: 0 for no effect and ±100 for the full control effect; nearly all actives have a fitted effect of over 60% in size
#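 Cytotoxicity in the drug-sensitive parental line KB-3-1 was scored as loss of CellTiter-Glo luminescence following 72 h incubation with compound. Values come from curve fitting of normalized concentration-response data.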
# MCF10A rereplic: A quantitative high throughput screen for small molecules that induce DNA re-replication in MCF 10a normal breast cells; Potency, µM (top dose mostly 46.1 µM), for inactives: at the highest dose activity, positive = re-replication, actives largely listed as activators; AID 624296, 2012; 350,000 tested, 2.9% active; MCF 10A DNA re-replication, Hoechst nuclear intensity, 48 h; note: % of control where 0% means no effect; nearly all actives have a fitted effect of over 50% in size
# KB-V1 MDR tox: qHTS assay for MDR1-selective chemotherapeutics: Primary screen using the drug-selected MDR subline cells KB-V1; KB-V1 MDR cells viability, CellTiter-Glo, 72 h; Potency, µM (highest dose often 46.1 µM), most hits filed as cytotoxic; 400,000 tested, 3.4% active; note: % is set by controls: 0 for no effect and ±100 for the full control effect; nearly all actives have a fitted effect of over 60% in size
#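 Luminescent ATP read-out (CellTiter-Glo, 10 min) measures survival of drug-selected KB-V1 MDR cells after 72 h, 37 degrees C compound exposure. Medium: phenol-red-free DMEM, 10% FBS. Values from fitted concentration-response curves.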
# HT1080 IDH1KD tx: qHTS for induction of synthetic lethality in tumor cells producing 2HG: qHTS for the HT-1080-IDH1KD cell line; HT-1080 IDH1 knockdown viability, ATP luminescence, 48 h; Potency, µM (doses to about 46.1 µM), for the others: at the highest dose activity, negative = toxicity, hits mostly cytotoxic; 360,000 tested, 2% active; AID 686971, 2013;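 note: 0% = DMSO wells and -100% = cell-free medium wells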
#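 Using the IDH1-knockdown HT-1080 line run in the same batch and compound series as the NT line, viability after 48 h at 37 °C was determined by CellTiter-Glo luminescence and expressed as % activity.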
# HT1080-NT tox: qHTS for induction of synthetic lethality in tumor cells producing 2HG: qHTS for the HT-1080-NT fibrosarcoma cell line. Potency, µM (highest dose often 46.1 µM), for inactives: top-dose activity, negative = less viability, hits mostly cytotoxic. HT-1080-NT fibrosarcoma viability, CellTiter-Glo ATP luminescence, 48 h. 360,000 tested, 1.6% active. AID 686970, 2013;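 note: NT is the 2HG producing partner of a matched IDH1 knockdown line; 0% = DMSO-treated cells and -100% = media-only wells without cells; nearly all actives have a fitted effect of over 55% in size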
#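 Fibrosarcoma NT cells, 750 per well in 5% FBS RPMI, were exposed to compound for 48 hours. Viability: CellTiter-Glo luminescence.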
# SW480 rereplic: A quantitative high throughput screen for small molecules that induce DNA re-replication in SW480 colon adenocarcinoma cells; SW480 DNA re-replication, Hoechst DNA content imaging, 48 h; Potency, µM (titrated, usually from 46.1 µM), inactives show top-dose re-replication activation, hits mostly activators; 340,000 tested, 1.8% active; note: % of control where 0% means no effect; nearly all actives have a fitted effect of over 55% in size
#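 Hoechst fluorescence of nuclei (405 nm excitation, 500-530 nm emission) measured by plate-scanning imager after 48 hr compound exposure at 37 C; re-replication scored as increased number of nuclei with elevated intensity.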
# Active calls of the source: *; i = inactive; ? = inconclusive; . = no result given; [ ] = dose if it differs, or a comment. In the library only some 8% were active in any assay of this set; here they are far more common. Calls come from the whole dose curve; as a rule, active = well fitted curve in the direction sought with a large enough effect; inconclusive = small, poorly fitted or top-dose-only effect, or another doubt; inactive = no such curve, though single readings can be large; an effect the other way counts as inactive or inconclusive. Potency is the fitted concentration of half-maximal effect.
SMILES,KB-3-1 tox,MCF10A rereplic,KB-V1 MDR tox,HT1080 IDH1KD tx,HT1080-NT tox,SW480 rereplic
CCn1c(O)c(C=NCc2cccs2)c(=O)n(CC)c1=S,i,?,i,6%,0%,-1%
COc1cc2nc(N3CCCN(C)CC3)nc(N(C)C3CCN(C)CC3)c2cc1OC,i,.,i,.,.,.
CC12CC[C@H]3[C@@H](CCC4(O)C[C@H](O)CCC34/C=N/NC(=O)c3ccccc3F)C1(O)CCC2C1=CC(=O)OC1 (stereo partly specified),18µM*,?,i,?,-12%,0%
C[C@]12CCC3C(CCC4=C(Cl)C(=O)CC[C@@]43C)C1CCC2O (stereo partly specified),.,19%,.,.,.,-10%
CCCOC(=O)c1c(N)n(Cc2cccs2)c2nc3ccccc3nc12,i,21µM*,i,-24%,-15%,?
CC(=O)OC(C)(C)/C=C/C(=O)C(C)(O)C1[C@H](O)C[C@@]2(C)C3CC=C4C(CC[C@@H](O)C4(C)C)[C@]3(CO)C(=O)C[C@]12C (stereo partly specified),?,?,3.7µM*,0.033µM*,0.1µM*,?
COc1cccc(OC)c1C1=NCC(=O)Nc2c1oc1ccc(Br)cc21,i,?,?,2.9µM*,?,0.65µM*
CN(CC(=O)Nc1ccc(N2CCOCC2)cc1)CC(=O)Nc1cccc(C#N)c1,i,16%,i,0%,-6%,?
Oc1ccc(Cl)cc1Cc1cc(Cl)ccc1O,i,5.2µM*,?,23µM*,16µM*,?
CC(C)(C)OC(=O)N1CC(O)CC1C(=O)OCC(=O)c1ccc(-c2ccccc2)cc1 (stereo unspecified),i,?,?,1%,-4%,3%
O=C(CN1CCN(c2ccccc2F)CC1)Nc1cccnc1Cl,i,?,i,?,-15%,-2%
O=C(NCc1cccnc1)C(Cl)(Cl)Cl,i,4%,i,10%,12%,-1%
COC(=O)C(Cc1ccc(N(CCCl)CCCl)cc1)N=Cc1ccccc1O (stereo unspecified),?,12µM*,i,26µM*,?,1µM*
CCCCCSc1cc(OC)c(CCNC)cc1OC,i,24%,i,21µM*,?,?
O=C1Nc2ccc(Cl)cc2C(c2ccccc2)=NC1O (stereo unspecified),.,-1%,.,.,.,-4%
CCCn1c(C)c(C(=O)c2cccc3ccccc23)c2ccccc21,?,?,?,?,?,20%
C=CCn1c(O)c(C(C)=Nc2ccc(N(C)C)cc2)c(=O)[nH]c1=O,?,?,i,-19%,-4%,?
O=C1CN=C(c2ccc(F)cc2)c2oc3ccccc3c2N1,?,-1%,i,-1%,-2%,-1%
Cc1nc2cc(F)ccc2n1C1CCN(Cc2nnnn2CCc2ccccc2)CC1,i,2%,12µM*,-17%,-23%,7%
CN(C)C1(CNC(=O)c2ccc(NS(=O)(=O)c3ccc(Cl)c(Cl)c3)cc2)CCCCC1,i,?,i,-15%,-11%,-10%
CC(C)C12CN3CC(C(C)C)(CN(C1)C3c1ccccn1)C2=O (stereo unspecified),i,.,i,.,.,.
CN1CCN(c2ncnc3nc[nH]c23)CC1,i,0.26µM*,i,1%,0%,-108%
CC(=O)O[C@H](CC(=O)O)C[N+](C)(C)C,i,0%,i,2%,-13%,8%
Fc1ccc(C[n+]2c(-c3ccccc3)cc(-c3ccccc3)cc2-c2ccccc2)cc1,16µM*,-31%,i,18µM*,16µM*,3%
S=C=Nc1cccc(C2(N3CCCCC3)CCCCC2)c1,i,?,i,18µM*,23µM*,?
SMILES,KB-3-1 tox,MCF10A rereplic,KB-V1 MDR tox,HT1080 IDH1KD tx,HT1080-NT tox,SW480 rereplic
CCNC(=O)O/N=C(\C)c1sc(-c2ccc(Cl)cc2)nc1C,i,?,i,-13%,-4%,-1%
CCCCn1c(N)c(C(=O)NCc2cccs2)c2nc3ccccc3nc21,?,1.2µM*,13µM*,?,?,3.3µM*
CC1Cc2ccccc2CN1 (stereo unspecified),i,.,i,.,.,.
Nc1cc(Cl)c2nonc2c1[N+](=O)[O-],16µM*,3.3µM*,?,12µM*,7.3µM*,?
CC1(C)S[C@@H]2[C@H](N)C(=O)N2C1C(=O)O (stereo partly specified),.,9%[20.6 µM],.,.,.,-2%[20.6 µM]
CCCC(C)c1nnc(NC(=O)CCS(=O)(=O)c2ccccc2)s1 (stereo unspecified),i,?,i,-21%,-11%,?
CCCCCCCC(=O)OCC(COC(=O)CCCCCCC)OC(=O)CCCCCCC,i,?,i,10%,-1%,-120%
N#Cc1ncc(N=Cc2ccc(N(CCCl)CCCl)cc2)s1,?,21µM*,i,10µM*,?,?
COC(/C(C)=C/C=C/C(C)=C/c1coc(C)n1)C(C)C1CC(O)C2(C)OC2C=CC(C)C2CC(CC(=O)O2)CC2OC2C(=O)O1 (stereo unspecified),?,?,i,?,0.013µM*,?
Cc1ccc(CN2CCCC(C(=O)c3cccc(C(F)(F)F)c3)C2)o1 (stereo unspecified),i,5%,?,-12%,-16%,-4%
Cc1cccc(N2CCN(C(=O)CCNS(=O)(=O)c3ccc4c(c3)oc(=O)n4C)CC2)c1C,?,?,?,0%,-27%,?
